Measured values published in PubChem BioAssay.
Unmarked numbers belong to inactive results.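 The calls were made as follows: active = at least 20% inhibition of 6-phosphogluconate dehydrogenase activity; inactive = the rest.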

molecular target: 6-phosphogluconate dehydrogenase, decarboxylating (Homo sapiens) (UniProt P52209); test: inhibition of human phosphogluconate dehydrogenase – biochemical, recombinant enzyme, NADPH absorbance, primary screen (AID 1159550); settings: recombinant 6PGD, NADPH absorbance 341 nm; at 10 µM; hits give high values
Sequence (P52209 whole entry, looked up): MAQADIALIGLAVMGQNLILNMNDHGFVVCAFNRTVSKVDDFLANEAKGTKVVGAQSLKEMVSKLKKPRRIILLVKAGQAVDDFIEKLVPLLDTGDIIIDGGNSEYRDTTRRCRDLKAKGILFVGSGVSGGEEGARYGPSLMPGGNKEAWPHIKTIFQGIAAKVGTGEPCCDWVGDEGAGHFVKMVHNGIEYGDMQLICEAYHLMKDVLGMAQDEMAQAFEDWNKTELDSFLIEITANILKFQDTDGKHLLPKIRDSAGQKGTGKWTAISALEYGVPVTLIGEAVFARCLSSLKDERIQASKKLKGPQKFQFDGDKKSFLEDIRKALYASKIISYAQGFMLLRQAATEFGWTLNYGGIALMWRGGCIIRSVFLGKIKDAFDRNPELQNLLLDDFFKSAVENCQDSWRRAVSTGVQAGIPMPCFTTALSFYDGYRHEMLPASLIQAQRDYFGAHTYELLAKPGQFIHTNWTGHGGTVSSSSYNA

| Structure (SMILES) | inhibition |
| --- | --- |
| OC[C@@H](O)C(O)[C@H](O)CO | -0.48% |
| COc1c(Cl)ccc(Cl)c1C(=O)O | 7.71% |
| CC(=O)OC1CCC2(C)C(CCC3C2CCC2(C)C3CC3OC4(CCC(C)CO4)C(C)C32)C1 (stereo unspecified) | 4.61% |
| CC(=O)OC1CCC2(C)C(=CCC3C2CCC2(C)C(C(C)CCCC(C)C)CCC32)C1 (stereo unspecified) | 13.3% |
| COC(=O)c1c(Cl)c(Cl)c(C(=O)OC)c(Cl)c1Cl | -11.1% |
| C=C1C(=O)OC2C[C@]3(C)[C@H](C(C)=CC[C@@H]3O)[C@@H](O)C12 (stereo partly specified) | 18.1% |
